The values below come from PubChem BioAssay AID1662 (Broad Institute, 2009).

About 4,000 (1.3%) of roughly 300,000 compounds were called active. This is one part of a sample in which actives are shown more often than they occur. Values without a mark were called inactive.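 Rule for the calls: active = mean replicate score, as percent of positive control median, at least 50; inconclusive = mean below 50 but one replicate at or above 50; inactive = mean and every replicate below 50.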

This assay is described as follows: S. pyogenes SKKanGAS growth inhibitors in kanamycin, primary screen, streptokinase expression inhibitor project, SKKanGAS strain, BacTiter-Glo luminescence (AID 1662).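 Note: strain carries kanamycin resistance gene driven by streptokinase promoter and grows in 40 µg/ml kanamycin; loss of luminescence reflects streptokinase promoter inhibition or plain growth inhibition; 0% = median of DMSO wells and 100% = positive control at its reference dose.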 Particulars: 6 h, at 7.5 µM, hits give high values.
As for `Cc1[nH]n(-c2ccc(Cl)cc2)c(=O)c1/C=N/n1c(C)nc2ccccc2c1=O`, the inhibition (in general, the change of the read-out against control, counted positive when it falls) is 69.1% (active).
With `CN1CCN(c2ccc(S(=O)(=O)Nc3ccccc3)cc2[N+](=O)[O-])CC1`, the inhibition is -10.6%.
For `COc1ccc2[nH]c3c(=O)n(Cc4ccco4)cnc3c2c1` the value was 17.1%; for `CCOC(=O)c1cnc(-n2nc(C)cc2C)nc1Nc1cccc(C(C)=O)c1`, 35%.
For `CCCc1cc(=O)n2[nH]c(C)c(-c3ccc(Cl)cc3)c2n1`, the inhibition was 53.5% (active).
Turning to `CC(C)(C)Nc1nc(-c2ccccn2)nc2ccccc12`, the inhibition is 87.4% (active).
For `CC(=O)N[C@H]1[C@H]([C@H](O)[C@H](O)CO)OC(C(=O)O)=C[C@@H]1O` the value was -0.96%; for `O=C(Nc1ccccc1-c1nnn(CC(=O)N2CCCc3ccccc32)n1)c1cccc(Cl)c1`, -0.017%; for `O=C(O)c1cccc(S(=O)(=O)Nc2ccc(O)cc2Sc2nc3ccccc3s2)c1`, 8.92%.
For `COCc1cc(=O)n2[nH]c(C)c(-c3ccccc3)c2n1`, the inhibition is -14.5%.
On to `COc1ccc(-c2oc3ncn(Cc4ccco4)c(=N)c3c2-c2ccc(OC)cc2)cc1`, for which the inhibition is 55% (active).
For `Cc1ccc(OCC(=O)NCCCNC(=O)c2ccco2)cc1C`, the inhibition was 2.37%.
Then `C/C(=N\NC(=O)c1ccoc1C)c1ccccc1O`, with 4.94%; and `Cc1c(C(N)=O)sc2ncn(CCOc3ccccc3)c(=O)c12`, with 2.66%; and `CCc1nc(NCCO)c(C#N)c2c1CCCC2`, with -3.02%.
Then `Oc1cccc2ccc(/C=C/c3ccc(Br)s3)nc12`, with 77.1% (active); and `O=C(N/N=C/c1cccc([N+](=O)[O-])c1)c1ccncc1`, with 1.34%; and `COc1cc2c(cc1NC(=O)COC(=O)/C=C/c1ccccc1)oc1ccccc12`, with -12.9%.
For the molecule `Cc1onc(-c2ccccc2)c1C(=O)NNC(=S)NC(=O)c1ccc(F)cc1`, the inhibition was 7.91%.
Take `CCOc1ccccc1NC(=O)C12CC3CC(C1)CC(c1ccc(C)cc1)(C3)C2`: the inhibition was 20.1%.
Take `COCC1CCN(C(=O)C2CCC(=O)N(CC3CCCCC3)C2)CC1` (stereo not given): the inhibition was -1.21%.
As to `O=c1[nH][nH]c(C(F)(F)F)c1C=NCc1ccccc1Cl`, the inhibition was -1.93%.
Then `CNC(=O)c1nnn(-c2ccccc2)c1C(=O)NC`, with 3%; and `CN(C)c1ccc(/C=N/N(Cc2ccccc2)c2ccccc2)cc1`, with -5.9%.
Regarding `Cc1ccc(N=C2SCCCN2C(=O)c2cccc(N3C(=O)CCC3=O)c2)cc1Cl`, the inhibition is 1.34%.
